# Reference: PubChem BioAssay AID1159580 (chemical genetic matrix, 2015)
# Where “and” joins values, the source holds several entries; their conditions need not be identical. Equal entries are not always repeated. In all, about 5,500 compounds went through this assay and about 2,000 (36%) were called active. Another 18% or so got no clear call; they are omitted. The list shows a part of the results. Values without a mark were called inactive. Rule as the data show it: active = normalized growth mostly below about 0.91 (no sharp cut-off); inconclusive = no clear call, values can overlap the other calls; inactive = mostly above about 0.92.
# Assay: chemical genetic growth profiling, strain panel (AID 1159580);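 also: tested at 20 µM; growth read once vehicle control cultures reached saturation at 30 °C; 1 = growth at the plate median or of vehicle wells; lower values mean less growth of the strain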
# Conditions: growth OD
# [1] = S. cerevisiae deletion strains, locus YAL013W, strain DEP1, active compounds read low
# [2] = S. cerevisiae deletion strains, locus YAL040C, strain CLN3, active compounds read low
# [3] = S. cerevisiae deletion strains, locus YDR150W, strain NUM1, active compounds read low
# [4] = S. cerevisiae deletion strains, locus YDR363W, strain ESC2, active compounds read low
# [5] = S. cerevisiae deletion strains, locus YER002W, strain NOP16, active compounds read low
# [6] = S. cerevisiae deletion strains, locus YGR229C, strain SMI1, active compounds read low
# [7] = S. cerevisiae deletion strains, locus YMR307W, strain GAS1, active compounds read low
# [8] = S. cerevisiae deletion strains, locus YNL153C, strain GIM3, active compounds read low
# [9] = S. cerevisiae deletion strains, locus YNL175C, strain NOP13, active compounds read low
# [10] = S. cerevisiae deletion strains, locus YNL197C, strain WHI3, active compounds read low
# [11] = S. cerevisiae deletion strains, locus YNL224C, strain SQS1, active compounds read low
# [12] = S. cerevisiae deletion strains, locus YNL322C, strain KRE1, active compounds read low
# [13] = S. cerevisiae deletion strains, locus YOR083W, strain WHI5 (second series), active compounds read low
smiles,measurement,setting,value
NC(=Nc1ccccc1)NC(=O)c1nc(Cl)c(N)nc1N,normalized growth,[1],0.975
same,normalized growth,[2],0.997
same,normalized growth,"S. cerevisiae deletion strains, locus YCL061C, strain MRC1 (second series), active compounds read low",1
same,normalized growth,[3],0.999
same,normalized growth,[4],0.973
same,normalized growth,[5],0.991
same,normalized growth,[6],1
same,normalized growth,[7],0.993
same,normalized growth,[8],0.986
same,normalized growth,[9],1.01
same,normalized growth,[10],1.01
same,normalized growth,[11],1
same,normalized growth,[12],0.992
same,normalized growth,[13],1
NC(N)=NC(=O)c1nc(Cl)c(N2CCCCCC2)nc1N,normalized growth,[1],1.01 and 0.962
same,normalized growth,[2],1.09
same,normalized growth,"S. cerevisiae deletion strains, locus YBR021W, strain FUR4, active compounds read low",1.02
same,normalized growth,"S. cerevisiae deletion strains, locus YBR229C, strain ROT2, active compounds read low",1.01
same,normalized growth,"S. cerevisiae deletion strains, locus YCL029C, strain bik1, active compounds read low",1.01
same,normalized growth,"S. cerevisiae deletion strains, locus YDL035C, strain GPR1, active compounds read low",1
same,normalized growth,"S. cerevisiae deletion strains, locus YDL074C, strain BRE1, active compounds read low",0.989
same,normalized growth,"S. cerevisiae deletion strains, locus YDL101C, strain DUN1, active compounds read low",1.02
same,normalized growth,"S. cerevisiae deletion strains, locus YDL134C, strain PPH21, active compounds read low",1.01
same,normalized growth,"S. cerevisiae deletion strains, locus YDL185W, strain tfp1, active compounds read low",1.02
same,normalized growth,"S. cerevisiae deletion strains, locus YDL192W, strain arf1, active compounds read low",1.01
same,normalized growth,"S. cerevisiae deletion strains, locus YDR101C, strain arx1, active compounds read low",1
same,normalized growth,[3],1.01
same,normalized growth,"S. cerevisiae deletion strains, locus YDR162C, strain NBP2, active compounds read low",1.03
same,normalized growth,"S. cerevisiae deletion strains, locus YDR318W, strain mcm21, active compounds read low",1.01
same,normalized growth,[4],0.986
same,normalized growth,"S. cerevisiae deletion strains, locus YDR388W, active compounds read low",1.01
same,normalized growth,"S. cerevisiae deletion strains, locus YDR502C, strain sam2, active compounds read low",1.01
same,normalized growth,"S. cerevisiae deletion strains, locus YEL061C, strain CIN8, active compounds read low",1.01
same,normalized growth,[5],1.02
same,normalized growth,"S. cerevisiae deletion strains, locus YER110C, active compounds read low",1
same,normalized growth,"S. cerevisiae deletion strains, locus YER155C, strain BEM2, active compounds read low",1.01
same,normalized growth,"S. cerevisiae deletion strains, locus YER167W, strain BCK2, active compounds read low",1
same,normalized growth,"S. cerevisiae deletion strains, locus YGL078C, strain dbp3, active compounds read low",1.02
same,normalized growth,"S. cerevisiae deletion strains, locus YGL086W, strain mad1, active compounds read low",0.998
same,normalized growth,"S. cerevisiae deletion strains, locus YGL248W, strain PDE1, active compounds read low",1.01
same,normalized growth,"S. cerevisiae deletion strains, locus YGR078C, strain PAC10, active compounds read low",0.991
same,normalized growth,"S. cerevisiae deletion strains, locus YGR135W, strain pre9, active compounds read low",0.995
same,normalized growth,[6],1.01 and 0.996
same,normalized growth,"S. cerevisiae deletion strains, locus YGR252W, strain gcn5, active compounds read low",0.853
same,normalized growth,"S. cerevisiae deletion strains, locus YHR030C, strain SLT2, active compounds read low",1.01 and 1.06
same,normalized growth,"S. cerevisiae deletion strains, locus YHR079C, strain IRE1 (second series), active compounds read low",1.02
same,normalized growth,"S. cerevisiae deletion strains, locus YHR079C, strain IRE1, active compounds read low",1.06
same,normalized growth,"S. cerevisiae deletion strains, locus YHR094C, strain hxt1, active compounds read low",1.01
same,normalized growth,"S. cerevisiae deletion strains, locus YHR129C, strain ARP1, active compounds read low",1
same,normalized growth,"S. cerevisiae deletion strains, locus YHR200W, strain rpn10, active compounds read low",1.02
same,normalized growth,"S. cerevisiae deletion strains, locus YIL066C, strain RNR3, active compounds read low",1.02
same,normalized growth,"S. cerevisiae deletion strains, locus YIL073C, strain SPO22, active compounds read low",1.08
same,normalized growth,"S. cerevisiae deletion strains, locus YIL125W, strain kgd1, active compounds read low",1.01
same,normalized growth,"S. cerevisiae deletion strains, locus YIR030C, strain dcg1, active compounds read low",1.02
same,normalized growth,"S. cerevisiae deletion strains, locus YJL095W, strain BCK1, active compounds read low",0.986 and 1.06
same,normalized growth,"S. cerevisiae deletion strains, locus YJL134W, strain LCB3, active compounds read low",1.01
same,normalized growth,"S. cerevisiae deletion strains, locus YJL168C, strain set2, active compounds read low",1.02
same,normalized growth,"S. cerevisiae deletion strains, locus YJL187C, strain SWE1 (second series), active compounds read low",1.02
same,normalized growth,"S. cerevisiae deletion strains, locus YJR043C, strain POL32, active compounds read low",0.982
same,normalized growth,"S. cerevisiae deletion strains, locus YJR066W, strain TOR1, active compounds read low",1.02
same,normalized growth,"S. cerevisiae deletion strains, locus YJR075W, strain HOC1, active compounds read low",0.988
same,normalized growth,"S. cerevisiae deletion strains, locus YKL009W, strain mrt4, active compounds read low",0.999
same,normalized growth,"S. cerevisiae deletion strains, locus YKL068W, active compounds read low",1.01
same,normalized growth,"S. cerevisiae deletion strains, locus YKL085W, strain MDH1 (second series), active compounds read low",1.01
same,normalized growth,"S. cerevisiae deletion strains, locus YKL085W, strain MDH1, active compounds read low",1.01
same,normalized growth,"S. cerevisiae deletion strains, locus YKL190W, strain CNB1, active compounds read low",1.01
same,normalized growth,"S. cerevisiae deletion strains, locus YKR001C, strain vps1, active compounds read low",1.02
same,normalized growth,"S. cerevisiae deletion strains, locus YLR039C, strain RIC1, active compounds read low",1.14
same,normalized growth,"S. cerevisiae deletion strains, locus YLR058C, strain SHM2, active compounds read low",1.02
same,normalized growth,"S. cerevisiae deletion strains, locus YLR102C, strain apc9, active compounds read low",1.01
same,normalized growth,"S. cerevisiae deletion strains, locus YLR113W, strain HOG1, active compounds read low",0.973
same,normalized growth,"S. cerevisiae deletion strains, locus YLR262C, strain YPT6, active compounds read low",1.16
same,normalized growth,"S. cerevisiae deletion strains, locus YLR268W, strain sec22, active compounds read low",1.02
same,normalized growth,"S. cerevisiae deletion strains, locus YLR330W, strain CHS5, active compounds read low",1.02
same,normalized growth,"S. cerevisiae deletion strains, locus YLR342W, strain FKS1 (second series), active compounds read low",0.887
same,normalized growth,"S. cerevisiae deletion strains, locus YLR371W, strain rom2, active compounds read low",1.03
same,normalized growth,"S. cerevisiae deletion strains, locus YLR418C, strain cdc73, active compounds read low",0.91
same,normalized growth,"S. cerevisiae deletion strains, locus YML016C, strain PPZ1, active compounds read low",1.01
same,normalized growth,"S. cerevisiae deletion strains, locus YML032C, strain rad52, active compounds read low",1.01
same,normalized growth,"S. cerevisiae deletion strains, locus YML124C, strain tub3, active compounds read low",1.01
same,normalized growth,"S. cerevisiae deletion strains, locus YMR078C, strain ctf18, active compounds read low",1.01
same,normalized growth,"S. cerevisiae deletion strains, locus YMR223W, strain ubp8, active compounds read low",0.999
same,normalized growth,"S. cerevisiae deletion strains, locus YMR263W, strain SAP30, active compounds read low",1.01 and 0.995
same,normalized growth,[7],0.88
same,normalized growth,"S. cerevisiae deletion strains, locus YNL067W, strain RPL9B, active compounds read low",1
same,normalized growth,"S. cerevisiae deletion strains, locus YNL128W, strain TEP1, active compounds read low",1.02
same,normalized growth,[8],1.01 and 0.97
same,normalized growth,[9],1.03
same,normalized growth,"S. cerevisiae deletion strains, locus YNL183C, strain NPR1, active compounds read low",1.02
same,normalized growth,[10],1.07
same,normalized growth,[11],1.01
same,normalized growth,"S. cerevisiae deletion strains, locus YNL233W, strain BNI4, active compounds read low",1
same,normalized growth,"S. cerevisiae deletion strains, locus YNL250W, strain rad50, active compounds read low",1.01
same,normalized growth,"S. cerevisiae deletion strains, locus YNL271C, strain bni1, active compounds read low",1.02
same,normalized growth,"S. cerevisiae deletion strains, locus YNL298W, strain CLA4, active compounds read low",1
same,normalized growth,"S. cerevisiae deletion strains, locus YNL307C, strain MCK1, active compounds read low",0.989
same,normalized growth,[12],1.01
same,normalized growth,"S. cerevisiae deletion strains, locus YNR052C, strain pop2, active compounds read low",1.02
same,normalized growth,"S. cerevisiae deletion strains, locus YOL006C, strain TOP1, active compounds read low",0.995
same,normalized growth,"S. cerevisiae deletion strains, locus YOL012C, strain htz1",2.1 [resistant] (active)
same,normalized growth,"S. cerevisiae deletion strains, locus YOL147C, strain pex11, active compounds read low",1
same,normalized growth,"S. cerevisiae deletion strains, locus YOR061W, strain CKA2, active compounds read low",1.01
same,normalized growth,"S. cerevisiae deletion strains, locus YOR069W, strain VPS5, active compounds read low",1.01
same,normalized growth,[13],0.979
same,normalized growth,"S. cerevisiae deletion strains, locus YOR136W, strain idh2, active compounds read low",1.02
same,normalized growth,"S. cerevisiae deletion strains, locus YOR144C, strain elg1, active compounds read low",1.01
same,normalized growth,"S. cerevisiae deletion strains, locus YOR184W, strain ser1, active compounds read low",1.02
same,normalized growth,"S. cerevisiae deletion strains, locus YOR231W, strain MKK1, active compounds read low",1.02
same,normalized growth,"S. cerevisiae deletion strains, locus YOR316C, strain cot1, active compounds read low",1.01
same,normalized growth,"S. cerevisiae deletion strains, locus YPL055C, strain LGE1, active compounds read low",1.01 and 0.902
same,normalized growth,"S. cerevisiae deletion strains, locus YPL241C, strain CIN2, active compounds read low",1.01
same,normalized growth,"S. cerevisiae deletion strains, locus YPL256C, strain CLN2, active compounds read low",1.09
same,normalized growth,"S. cerevisiae deletion strains, locus YPR119W, strain clb2, active compounds read low",1.01
same,normalized growth,"S. cerevisiae deletion strains, locus YPR141C, strain kar3, active compounds read low",1.02
same,normalized growth,"S. cerevisiae deletion strains, locus YPR163C, strain tif3, active compounds read low",1.02
same,normalized growth,"S. cerevisiae deletion strains, locus YPR167C, strain met16, active compounds read low",1.01
same,normalized growth,"S. cerevisiae deletion strains, strain wtn01, active compounds read low",1.01
same,normalized growth,"S. cerevisiae strains, strain wild type, active compounds read low",1.01
